Screening results: PubChem BioAssay, The Scripps Research Institute Molecular Screening Center
CHRM1 antagonist: blocks human M1 muscarinic receptor; AID 588852; CHO-K1 hM1, Fluo-8 calcium fluorescence, ACh EC80 antagonist; hit rate 1.3% among 360,000; inhibition, % at 3 µM;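 active = percent inhibition above its own plate's cutoff, namely the mean of that plate's compound wells plus 3 SD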;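 note: peak over basal fluorescence ratio during 140 s after agonist addition; 0% = ACh EC80 plus DMSO and 100% = DMSO alone without agonist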
Target sequence (P11229 whole entry, looked up): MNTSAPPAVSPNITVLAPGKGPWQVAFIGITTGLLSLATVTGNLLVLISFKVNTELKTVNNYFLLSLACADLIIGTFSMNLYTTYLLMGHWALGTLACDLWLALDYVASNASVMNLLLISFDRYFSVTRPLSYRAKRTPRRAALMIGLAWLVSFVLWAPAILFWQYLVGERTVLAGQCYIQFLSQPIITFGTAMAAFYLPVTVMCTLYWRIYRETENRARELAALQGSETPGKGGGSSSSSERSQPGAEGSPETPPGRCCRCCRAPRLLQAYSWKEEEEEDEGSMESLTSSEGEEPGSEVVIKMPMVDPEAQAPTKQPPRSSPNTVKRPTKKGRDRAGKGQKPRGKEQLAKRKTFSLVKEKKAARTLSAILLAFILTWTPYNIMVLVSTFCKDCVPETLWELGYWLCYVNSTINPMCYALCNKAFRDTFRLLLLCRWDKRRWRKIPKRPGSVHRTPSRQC
CHRM1 PAM: human CHRM1 positive allosteric modulation; P11229; activation, % at 3 µM; CHO-K1 hM1, Fluo-8 calcium fluorescence, ACh EC20; 0% = ACh EC20, 100% = maximal ACh; hit rate 0.088% among 360,000; in the data active = activation above about 19%, passing the limit was not always enough
M1 ag parental: M1 agonist counterscreen hit in parental CHO-K1 cells; Fluo-8 calcium fluorescence; scaled to maximal ATP response, vehicle zero; activation, % at 3 µM; hit rate 0.48% among 360,000; in the data active = activation above about 15%;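 note: untransfected CHO-K1 host cells lacking M1 receptor as counterscreen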
M1 PAM parental: counter-screen for M1 PAMs: effect in parental CHO-K1 cells | ATP EC20, Fluo-8 calcium fluorescence; 0% at ATP EC20, 100% at ATP max | activation, % at 3 µM | hit rate 0.02% among 360,000;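 active = activation above the run cutoff, the mean activation of all test compounds plus 3 SD, cut at about 40% in these data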;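 note: peak over basal fluorescence ratio in a 140 s read after ATP addition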
CHO-K1 Ca antag: counter-screen for M1 antagonists: effect in parental CHO-K1 cells; inhibition, % at 3 µM; ATP-induced calcium, Fluo-8 fluorescence; AID 602250; hit rate 0.6% among 360,000;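 active = inhibition above a per-plate cutoff, the plate's mean sample inhibition plus 3 SD, cut at about 24% in these data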;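 note: 0% = DMSO plus EC80 ATP and 100% = DMSO alone without ATP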
CHRM1 agonist: agonists of human M1 muscarinic receptor; P11229; CHO-K1 hM1, Fluo-8 calcium fluorescence, agonist mode; 0% DMSO, 100% acetylcholine EC100; activation, % at 3 µM; hit rate 0.33% among 360,000; AID 588814;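 active = activation above the run's mean compound activation plus 3 SD, cut at about 16% in these data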;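 note: peak over basal fluorescence ratio within a 140 s kinetic read after compound addition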
Starred values were filed as active, the others as inactive. A selection: hits, their analogues and other compounds. The true share with any hit is near 2.4%.

For O=C(CCC1CCCN(C(=O)c2ccoc2)C1)NCc1ccc(F)c(F)c1 (stereo not drawn) the results were CHRM1 antagonist 0, CHRM1 PAM 5, M1 ag parental 1, M1 PAM parental 24, CHO-K1 Ca antag -13 and CHRM1 agonist -4.
Screening OCC1(Cc2ccccc2)CCCN(Cc2ccc(-c3ccco3)cc2)C1 (stereo not drawn) returned CHRM1 antagonist 44*, CHRM1 PAM -24, M1 ag parental 4, M1 PAM parental 11, CHO-K1 Ca antag -11 and CHRM1 agonist -8.
For CCOc1ccc(N(C)Cc2cc(=O)oc3ccc(OCC)cc23)cc1 the results were CHRM1 antagonist -14, CHRM1 PAM 9, M1 ag parental 0, M1 PAM parental 1, CHO-K1 Ca antag -8 and CHRM1 agonist -7.
CC(C)CCOc1cccc(OCC(=O)Nc2ccncc2)c1 was read as CHRM1 antagonist 26, CHRM1 PAM -14, M1 ag parental 14, M1 PAM parental -15, CHO-K1 Ca antag 28* and CHRM1 agonist 0.
Screening O=C(NC1(Cc2ccccc2)CCN(Cc2ccc(-c3ccccc3)cc2)C1=O)c1ccccc1 (stereo not drawn) returned CHRM1 antagonist 37*, CHRM1 PAM -14, M1 ag parental 2, M1 PAM parental -12, CHO-K1 Ca antag 4 and CHRM1 agonist -2.
Screening C[C@@H]1ON(C)[C@H]2C[C@H]3c4[nH]c5ccccc5c4CCN3C(=O)[C@@H]12 returned CHRM1 antagonist -4, CHRM1 PAM 1, M1 ag parental 0, M1 PAM parental 1, CHO-K1 Ca antag -2 and CHRM1 agonist -3.
C[C@H](CO)N1C[C@H](C)[C@@H](CN(C)C(=O)Nc2ccccc2)Oc2c(NS(=O)(=O)c3ccc(F)cc3)cccc2C1=O was read as CHRM1 antagonist -22, CHRM1 PAM 26*, M1 ag parental 0, M1 PAM parental 7, CHO-K1 Ca antag -14 and CHRM1 agonist -2.
Screening O=C(Nc1ccc(N2CCN(C(=O)c3ccco3)CC2)c(Cl)c1)c1cc2ccccc2o1 returned CHRM1 antagonist 37*, CHRM1 PAM -11, M1 ag parental 6, M1 PAM parental 16, CHO-K1 Ca antag 8 and CHRM1 agonist 1.
`CC1CCCCC1NC(=O)Cn1cnc2sccc2c1=O` (stereo not drawn) gave CHRM1 antagonist -5, CHRM1 PAM 6, M1 ag parental 1, M1 PAM parental -6, CHO-K1 Ca antag 5 and CHRM1 agonist 0.
`O=C(Nc1ccccc1Br)C1CCN(S(=O)(=O)c2cccs2)CC1` gave CHRM1 antagonist -17, CHRM1 PAM 3, M1 ag parental 1, M1 PAM parental 26, CHO-K1 Ca antag -19 and CHRM1 agonist -1.
`O=C(NCCCN1CCC(Cc2ccccc2)CC1)c1ccc(CS(=O)c2ccccc2Cl)o1` (stereo not drawn) gave CHRM1 antagonist 50*, CHRM1 PAM -24, M1 ag parental 2, M1 PAM parental -11, CHO-K1 Ca antag 8 and CHRM1 agonist -7.
CC(=O)NCCNc1nc(NCc2ccccc2)nc2ccsc12 was read as CHRM1 antagonist 8, CHRM1 PAM -27, M1 ag parental 10, M1 PAM parental -11, CHO-K1 Ca antag 9 and CHRM1 agonist 32*.
Screening S=C1NCCN1CC1CCN(CCC23CC4CC(CC(C4)C2)C3)CC1 returned CHRM1 antagonist 85*, CHRM1 PAM -31, M1 ag parental 0, M1 PAM parental -11, CHO-K1 Ca antag -7 and CHRM1 agonist -11.
`COc1ccc(NC(=O)C(Cl)=C(Cl)Cl)cn1` gave CHRM1 antagonist -2, CHRM1 PAM 8, M1 ag parental 0, M1 PAM parental 18, CHO-K1 Ca antag -9 and CHRM1 agonist -7.
Screening CC(C)=NOCC(=O)Nn1c(COc2ccccc2)nc2ccccc2c1=O returned CHRM1 antagonist -8, CHRM1 PAM 11, M1 ag parental 0, M1 PAM parental 5, CHO-K1 Ca antag 6 and CHRM1 agonist -1.
For COc1ccc(-c2c3c([nH]c(=S)c2C#N)CCC3)cc1 the results were CHRM1 antagonist -17, CHRM1 PAM 13, M1 ag parental -1, M1 PAM parental -4, CHO-K1 Ca antag 26* and CHRM1 agonist 5.
